Data: PubChem BioAssay (Tox21)
Several values for one entry are separate records, joined by “and”; a condition that tells them apart may be missing. Equal values may be shown once. Inconclusive results are not listed. A structure can be active in one record and inactive in another. Activity calls are given as the source filed them. Unless noted, calls follow the shape of the dose curve; as a rule, active = well fitted curve in the direction sought with a large enough effect in the repeat runs; inconclusive = weak or mixed curves; inactive = no such curve, though single readings can be large; an effect the other way counts as inactive or inconclusive.

Assays:
[1] = qHTS assay to identify small molecule agonists of the peroxisome proliferator-activated receptor delta (PPARd) signaling pathway - cell viability counter screen (AID 743211); also: nearly all actives have a fitted effect of over 55% in size
Method in brief: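 Multiplexed format: after the 2 h room-temperature LiveBLAzer B/G FRET step, CellTiter-Glo was added to the same wells. Luminescence after 30 min gave cell viability; compound exposure was 17 h at 37C.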

[2] = target: Peroxisome proliferator-activated receptor delta (Homo sapiens) (UniProt Q03181); assay: qHTS assay to identify small molecule agonists of the peroxisome proliferator-activated receptor delta (PPARd) signaling pathway (AID 743212; calls by dose curve)
Chain of Peroxisome proliferator-activated receptor delta (Homo sapiens) (Q03181 whole entry, looked up): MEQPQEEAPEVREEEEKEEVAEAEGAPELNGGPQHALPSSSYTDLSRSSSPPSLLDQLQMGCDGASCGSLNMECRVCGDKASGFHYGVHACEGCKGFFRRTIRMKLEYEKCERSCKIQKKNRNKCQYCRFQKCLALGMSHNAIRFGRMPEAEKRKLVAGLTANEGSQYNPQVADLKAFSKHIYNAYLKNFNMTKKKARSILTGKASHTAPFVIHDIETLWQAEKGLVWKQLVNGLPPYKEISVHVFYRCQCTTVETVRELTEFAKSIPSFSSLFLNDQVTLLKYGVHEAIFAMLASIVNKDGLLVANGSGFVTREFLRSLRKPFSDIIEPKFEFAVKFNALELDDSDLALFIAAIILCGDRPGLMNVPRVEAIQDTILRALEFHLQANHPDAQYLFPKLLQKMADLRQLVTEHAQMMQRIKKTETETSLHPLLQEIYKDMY
Method in brief: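 Beta-lactamase reporter read by fluorescence (LiveBLAzer B/G FRET, 2 h, room temperature). Test agents, in DMSO, incubated at 37 C with PPARd-bla HEK293H cells.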

[3] = target: Peroxisome proliferator-activated receptor delta (Homo sapiens) (UniProt Q03181); assay: qHTS assay to identify small molecule antagonists of the peroxisome proliferator-activated receptor delta (PPARd) signaling pathway (AID 743215; active = well fitted inhibition curve with a large enough effect in the signal ratio in the repeat runs, not every such curve was filed as active; the % refers to the signal ratio;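 also: cells stimulated with agonist L165041 at 300 nM final during compound exposure; series mostly up to about 62 µM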)
Method in brief: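 HEK293H GeneBLAzer PPARd UAS-bla reporter cells; cpd + L165041 300 nM final, 17 h 37 C; LiveBLAzer B/G FRET substrate 2 h RT; fluorescence intensity read-out. Antagonist mode.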

[4] = target: Bile acid receptor (Homo sapiens) (UniProt Q96RI1); assay: qHTS assay to identify small molecule antagonists of the farnesoid-X-receptor (FXR) signaling pathway (AID 743217; active = well fitted inhibition curve with a large enough effect in the signal ratio in the repeat runs, not every such curve was filed as active; the % refers to the signal ratio)
Chain of Bile acid receptor (Homo sapiens) (Q96RI1 whole entry, looked up): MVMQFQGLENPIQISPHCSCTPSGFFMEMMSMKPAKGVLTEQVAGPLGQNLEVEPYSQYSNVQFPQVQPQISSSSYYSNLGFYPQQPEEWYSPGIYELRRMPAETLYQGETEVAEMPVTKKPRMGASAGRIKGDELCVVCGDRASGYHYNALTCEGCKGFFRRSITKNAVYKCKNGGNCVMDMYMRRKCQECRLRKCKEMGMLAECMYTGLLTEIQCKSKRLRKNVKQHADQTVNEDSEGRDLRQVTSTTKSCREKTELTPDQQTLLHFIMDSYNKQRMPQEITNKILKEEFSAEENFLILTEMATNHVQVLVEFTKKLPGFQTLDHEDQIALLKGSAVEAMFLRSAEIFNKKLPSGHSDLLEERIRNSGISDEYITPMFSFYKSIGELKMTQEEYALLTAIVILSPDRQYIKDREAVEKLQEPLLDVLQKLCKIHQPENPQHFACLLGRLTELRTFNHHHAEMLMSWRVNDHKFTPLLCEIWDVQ
Method in brief: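 Read-out: beta-lactamase FRET fluorescence (LiveBLAzer B/G substrate, 2 h, room temperature) in GeneBLAzer FXR-UAS-bla HEK 293T cells. Compounds were co-dosed with 50 uM chenodeoxycholic acid (final) and incubated 16 h at 37 °C.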

[5] = qHTS assay to identify small molecule agonists of the farnesoid-X-receptor (FXR) signaling pathway - cell viability counter screen (AID 743218); also: nearly all actives have a fitted effect of over 45% in size; also: potency is read from the fitted curve at half-maximal effect
Method in brief: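 Luminescence from CellTiter-Glo, read after 30 min at RT, reports viability of GeneBLAzer FXR-UAS-bla HEK 293T cells treated 16 h with compounds in the wells used for the beta-lactamase reporter.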

[6] = target: Bile acid receptor (Homo sapiens) (UniProt Q96RI1); assay: qHTS assay to identify small molecule agonists of the farnesoid-X-receptor (FXR) signaling pathway (AID 743220; active = well fitted activation curve with a large enough effect in the signal ratio in the repeat runs, not every such curve was filed as active; the % refers to the signal ratio)
Method in brief: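 FXR-UAS-bla HEK 293T cells carrying a UAS-driven beta-lactamase reporter were plated for 5 h at 37C/5% CO2, then exposed to DMSO-dissolved Tox21 10K compounds for 16 h at 37C. A LiveBLAzer B/G FRET substrate was loaded for 2 h at room temperature before fluorescence reading.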

[7] = qHTS assay to identify small molecule antagonists of the farnesoid-X-receptor (FXR) signaling pathway - cell viability counter screen (AID 743221; active = well fitted cell-killing curve with a large enough effect in the repeat runs, not every such curve was filed as active; also: nearly all actives have a fitted effect of over 50% in size)
Method in brief: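 CellTiter-Glo, 30 min RT, luminescence; same wells as the LiveBLAzer FRET read. Cells: FXR-UAS-bla HEK 293T. Treatment: compound with chenodeoxycholic acid 50 uM final, 16 h at 37 C.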

[8] = target: Vitamin D3 receptor (Homo sapiens) (UniProt P11473); assay: qHTS assay to identify small molecule agonists of the vitamin D receptor (VDR) signaling pathway (AID 743222; calls by dose curve)
Chain of Vitamin D3 receptor (Homo sapiens) (P11473 whole entry, looked up): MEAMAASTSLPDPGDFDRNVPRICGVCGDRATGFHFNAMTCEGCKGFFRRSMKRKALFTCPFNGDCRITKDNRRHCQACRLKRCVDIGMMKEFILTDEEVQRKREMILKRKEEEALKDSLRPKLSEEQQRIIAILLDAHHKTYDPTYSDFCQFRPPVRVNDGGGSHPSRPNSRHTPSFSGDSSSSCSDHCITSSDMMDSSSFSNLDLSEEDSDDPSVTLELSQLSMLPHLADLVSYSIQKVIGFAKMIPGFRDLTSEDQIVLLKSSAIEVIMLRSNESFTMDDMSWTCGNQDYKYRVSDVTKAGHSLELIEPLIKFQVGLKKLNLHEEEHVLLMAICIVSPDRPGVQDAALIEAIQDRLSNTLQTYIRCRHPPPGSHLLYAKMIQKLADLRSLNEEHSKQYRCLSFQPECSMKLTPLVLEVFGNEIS
Method in brief: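 Beta-lactamase reporter readout (LiveBLAzer B/G FRET, 2 h RT) in VDR-bla cells after 16 h compound treatment at 37C, 5% CO2; cells pre-incubated 4 h before pin transfer of DMSO solutions.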

[9] = target: Vitamin D3 receptor (Homo sapiens) (UniProt P11473); assay: qHTS assay to identify small molecule antagonists of the vitamin D receptor (VDR) signaling pathway (AID 743223; active = well fitted inhibition curve with a large enough effect in the signal ratio in the repeat runs, not every such curve was filed as active; the % refers to the signal ratio)
Method in brief: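 After VDR-bla cells are plated and left 4 h at 37C, DMSO-dissolved compounds and 3 nM (final) calcitriol agonist are added. Incubation continues 16 h at 37C; FRET beta-lactamase substrate then develops 2 h at room temperature.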

[10] = qHTS assay to identify small molecule agonists of the vitamin D receptor (VDR) signaling pathway - cell viability counter screen (AID 743224); also: nearly all actives have a fitted effect of over 50% in size; also: potency is read from the fitted curve at half-maximal effect
Method in brief: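 Cytotoxicity counter screen: VDR-bla cells, 16 h compound exposure at 37C, 5% CO2; CellTiter-Glo luminescence, 30 min RT, same wells as bla read.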

[11] = qHTS assay to identify small molecule antagonists of the vitamin D receptor (VDR) signaling pathway - cell viability counter screen (AID 743225); also: nearly all actives have a fitted effect of over 50% in size
Method in brief: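 Cytotoxicity toward the VDR-bla HEK 293T line was scored by ATP-based CellTiter-Glo luminescence, read in the wells already used for the beta-lactamase readout after 16 h compound treatment under 3 nM 1-alpha,25-dihydroxyvitamin D3 stimulation.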

[12] = qHTS assay to identify small molecule agonists of the NFkB signaling pathway - cell viability counter screen (AID 1159515; calls by dose curve; also: series mostly up to about 61 µM; nearly all actives have a fitted effect of over 55% in size)
Method in brief: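 ME-180 NFkB-bla cells, 2,000/well; overnight attach; compound 5 hr, 37 C/5% CO2; LiveBLAzer substrate 1.5 hr RT; then CellTiter-Glo in same wells, 30 min RT, luminescence read.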

[13] = qHTS assay to identify small molecule agonists of the endoplasmic reticulum stress response signaling pathway (AID 1159516; active = well fitted activation curve with a large enough effect in the signal ratio in the repeat runs, not every such curve was filed as active; the % refers to the signal ratio)
Method in brief: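 HeLa ESRE-bla reporter line; cpd 5 h, 37 C/5% CO2; LiveBLAzer B/G FRET substrate 2 h RT; ex 405, em 460/530 nm.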

[14] = qHTS assay to identify small molecule agonists of the endoplasmic reticulum stress response signaling pathway - cell viability counter screen (AID 1159517; calls by dose curve; also: nearly all actives have a fitted effect of over 50% in size; also: potency is read from the fitted curve at half-maximal effect)
Method in brief: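 Cytotoxicity of test compounds toward ESRE-bla HeLa cells was assessed after 5 hr exposure. The luminescent CellTiter-Glo signal was measured 30 min after reagent addition.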

[15] = qHTS assay to identify small molecule antagonists of the retinoid-related orphan receptor gamma (ROR-gamma) signaling pathway - cell viability counter screen (AID 1159520); also: nearly all actives have a fitted effect of over 50% in size; also: potency is read from the fitted curve at half-maximal effect
Method in brief: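 Tet-on ROR gamma CHO cells (1,000/well) were plated 4 hr, given compounds in DMSO for 2 hr at 37 C, then induced with 1 uM final doxycycline for 16 hr. Viability was read as ATP by CellTiter-Glo luminescence after 30 min.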

[16] = target: Nuclear receptor ROR-gamma (Homo sapiens) (UniProt P51449); assay: qHTS assay to identify small molecule antagonists of the retinoid-related orphan receptor gamma (ROR-gamma) signaling pathway (AID 1159521; also: nearly all actives have a fitted effect of over 50% in size; also: potency is read from the fitted curve at half-maximal effect)
Method in brief: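 Readout: ONE-Glo luciferase luminescence, 30 min at room temperature. System: Tet-on RORγ CHO, RORE-LUC. Sequence: compound 2 h, doxycycline 1 uM final, 16 h at 37 C.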

[17] = qHTS assay to identify small molecule agonists of the AP-1 signaling pathway - cell viability counter screen (AID 1159525; calls by dose curve; also: nearly all actives have a fitted effect of over 55% in size)
Method in brief: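 Each titration point was normalised to DMSO and tetra n-octyl ammonium bromide controls. The read was Cell Titer Glo luminescence after 30 min at RT, following 5 h compound exposure of ME-180 AP-1-bla cells at 37 °C.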

[18] = qHTS assay to identify small molecule agonists of the AP-1 signaling pathway (AID 1159526; calls by dose curve)
[19] = target: Retinoic acid receptor RXR-alpha (Homo sapiens) (UniProt P19793); assay: qHTS assay to identify small molecule agonists of the RXR signaling pathway (AID 1159527; calls by dose curve; also: nearly all actives have a fitted effect of over 35% in size; also: potency is read from the fitted curve at half-maximal effect)
Chain of Retinoic acid receptor RXR-alpha (Homo sapiens) (P19793 whole entry, looked up): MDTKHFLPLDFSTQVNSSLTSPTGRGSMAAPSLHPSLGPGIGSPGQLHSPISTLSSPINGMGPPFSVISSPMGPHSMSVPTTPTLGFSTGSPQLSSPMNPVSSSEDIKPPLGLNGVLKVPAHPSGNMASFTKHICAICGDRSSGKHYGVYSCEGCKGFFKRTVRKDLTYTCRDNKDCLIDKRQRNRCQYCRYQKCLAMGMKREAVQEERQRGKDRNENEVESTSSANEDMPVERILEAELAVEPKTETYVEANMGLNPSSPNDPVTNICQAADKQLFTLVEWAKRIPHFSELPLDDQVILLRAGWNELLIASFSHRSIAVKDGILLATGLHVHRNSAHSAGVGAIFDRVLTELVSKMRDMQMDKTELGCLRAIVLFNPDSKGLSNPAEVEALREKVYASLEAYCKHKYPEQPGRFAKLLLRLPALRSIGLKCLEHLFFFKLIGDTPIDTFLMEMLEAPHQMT
Method in brief: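 Reporter activation is measured as beta-lactamase activity via FRET substrate cleavage (emission 460/530 nm) in HEK 293T cells expressing an RXR-alpha-driven bla construct, following 16 hr compound exposure at 37 C.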

[20] = qHTS assay to identify small molecule antagonists of the peroxisome proliferator-activated receptor delta (PPARd) signaling pathway - cell viability counter screen (AID 743213); also: nearly all actives have a fitted effect of over 50% in size; also: potency is read from the fitted curve at half-maximal effect
Method in brief: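 PPARd-bla HEK293H cells (3000/well) got compound plus 300 nM L165041 agonist for 17 h at 37 C. Viability in the same wells came from CellTiter-Glo luminescence after 30 min at room temperature.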

Measured: Potency

CCOc1ccccc1C(N)=O
not listed: [20]
inactive: all other assays above

CC(=O)OCCOCCOCCOC(C)=O
inactive and 12.3 µM (active): [19]
not listed: [2]
inactive: all other assays above

COC(c1ccccc1)(c1ccccc1)[C@H](Oc1nc(C)cc(C)n1)C(=O)O
not listed: [3]
inactive: all other assays above

C=CS(=O)(=O)O
not listed: [2] | [4]
inactive: all other assays above

CCCC(=O)c1ccccc1
not listed: [2] | [4] | [6] | [20]
inactive: all other assays above

NC12CC3CC(CC(C3)C1)C2
not listed: [4] | [6] | [9]
inactive: all other assays above

COc1ccc(Cc2cnc(N)nc2N)cc1OC
not listed: [2] | [20]
inactive: all other assays above

COc1nc(C)nc(Cl)c1NC1=NCCN1
not listed: [4] | [6]
inactive: all other assays above

O=C(O)Cn1cnnn1
not listed: [1]
inactive: all other assays above

C#CC(C)(CC)OC(=O)c1ccccc1C(=O)O (centres undefined)
not listed: [2] | [4] | [6] | [20]
inactive: all other assays above

O=C1CC2(CCCC2)CC(=O)N1CCCCN1CCN(c2ncccn2)CC1
24.5 µM (active) and inactive: [5]
27.3 µM (active) and inactive: [16]
not listed: [1] | [2] | [3] | [9] | [19]
inactive: all other assays above

O
not listed: [2] | [3] | [4] | [6] | [8] | [9] | [16]
inactive: all other assays above

NC(N)=NC(=O)Cc1c(Cl)cccc1Cl
not listed: [1] | [4] | [5] | [6] | [11]
inactive: all other assays above

C1COC(NC(C2CC2)C2CC2)=N1
not listed: [4] | [6] | [8] | [15]
inactive: all other assays above

CC(=O)Nc1ccc(C(=O)CCl)cc1
inactive and 13.7 µM (active): [15] | [16]
inactive and 27.5 µM (active): [14]
inactive and 43.6 µM (active): [20]
active: [19] 11 µM
inactive and 54.9 µM (active): [5] | [10]
not listed: [1] | [2] | [6] | [9]
inactive: all other assays above
